# Measurements taken from PubChem BioAssay.
# Some of the results follow. Calls of active or inactive are those of the source.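 How the source made its calls, unless noted: active means at 20 µM dose, 40% or more inhibition averaged across four replicates; inactive means the rest.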
# Tests used:
# [1] = inhibition of PEG-3 promoter luciferase signal – cell-based, HeLa, luciferase reporter, single concentration, confirmation (AID 602417); conditions: HeLa PEG-Prom luciferase reporter, luminescence, overnight; at 20 µM; stronger effect = higher value
# [2] = target: PEG-3 (UniProt Q6IN02); assay: inhibition of PEG-3 promoter-driven reporter – cell-based, HeLa, luciferase, CREF/GAPDH counter-screen panel, dose response (AID 624167); conditions: CREF/GAPDH counter-screens; HeLa PEG-Prom luciferase reporter, overnight, run 1, dose range 1, at 100 µM (top of the series) unless noted
# Chain of PEG-3 (Q6IN02 whole entry, looked up): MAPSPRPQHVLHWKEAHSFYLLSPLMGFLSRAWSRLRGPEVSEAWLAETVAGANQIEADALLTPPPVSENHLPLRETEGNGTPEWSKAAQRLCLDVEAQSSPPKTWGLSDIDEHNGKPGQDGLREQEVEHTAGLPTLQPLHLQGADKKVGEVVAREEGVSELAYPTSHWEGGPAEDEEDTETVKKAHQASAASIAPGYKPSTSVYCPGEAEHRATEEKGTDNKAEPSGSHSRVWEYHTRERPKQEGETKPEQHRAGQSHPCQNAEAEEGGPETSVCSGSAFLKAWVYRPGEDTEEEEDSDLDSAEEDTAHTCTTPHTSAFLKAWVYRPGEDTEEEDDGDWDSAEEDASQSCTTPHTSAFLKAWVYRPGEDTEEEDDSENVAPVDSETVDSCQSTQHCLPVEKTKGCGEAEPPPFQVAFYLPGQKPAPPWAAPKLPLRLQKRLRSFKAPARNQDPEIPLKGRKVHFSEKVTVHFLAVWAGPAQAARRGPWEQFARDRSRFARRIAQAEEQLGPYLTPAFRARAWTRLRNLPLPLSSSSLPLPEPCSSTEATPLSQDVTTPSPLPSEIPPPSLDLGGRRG
# [3] = target: PEG-3 (UniProt Q6IN02); assay: as above; conditions: CREF/GAPDH counter-screens; HeLa PEG-Prom luciferase reporter, overnight, run 2, dose range 1, at 100 µM (top of the series) unless noted
# [4] = NF-kB reporter suppression in CF airway cells – cell-based, GFP fluorescence, single concentration, confirmation (AID 602472; in the data active means inhibition above about 40%;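 further: stimulus PAF is a Pseudomonas aeruginosa filtrate and not platelet activating factor; plate controls were DMSO wells with stimulus for no effect and unstimulated DMSO wells for full effect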); conditions: KKLEB CF airway cells, PAF-induced NF-kB-GFP fluorescence, overnight; at 5 µM; stronger effect = higher value
# [5] = NFkB reporter suppression in cystic fibrosis bronchial cells – cell-based, uHTS hits, panel, cytotoxicity readout, dose response (AID 624344); conditions: CF bronchial epithelial cells, PAF-induced NFkB reporter inhibition, with PAF, run 1; at 79 µM (top of the series) unless noted
# [6] = as above; conditions: CF bronchial epithelial cells, PAF-induced NFkB reporter inhibition, with PAF, run 2; at 79 µM (top of the series) unless noted
# [7] = test system: Rat fibroblasts (CREF); assay: inhibition of PEG-3 promoter-driven reporter – cell-based, HeLa, luciferase, CREF/GAPDH counter-screen panel, dose response (AID 624167); conditions: CREF/GAPDH counter-screens; run 1, dose range 1, at 100 µM (top of the series)
# [8] = test system: Rat fibroblasts (CREF); assay: as above; conditions: CREF/GAPDH counter-screens; run 2, dose range 1, at 100 µM (top of the series)
# [9] = target: COP9 signalosome complex subunit 5 (Homo sapiens) (UniProt Q92905); assay: blockers of CSN-driven cullin deneddylation – biochemical, fluorescence polarization, single concentration, SCF-Nedd8OG substrate, confirmation (AID 720654; in the data active means inhibition above about 50%;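 further: 0% = DMSO with enzyme and 100% = no enzyme wells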); conditions: Csn5 deneddylation of SCF-Nedd8OG, 90 min, at 16.6 µM, stronger effect = higher value
# Chain of COP9 signalosome complex subunit 5 (Homo sapiens) (Q92905 whole entry, looked up, one chain of several): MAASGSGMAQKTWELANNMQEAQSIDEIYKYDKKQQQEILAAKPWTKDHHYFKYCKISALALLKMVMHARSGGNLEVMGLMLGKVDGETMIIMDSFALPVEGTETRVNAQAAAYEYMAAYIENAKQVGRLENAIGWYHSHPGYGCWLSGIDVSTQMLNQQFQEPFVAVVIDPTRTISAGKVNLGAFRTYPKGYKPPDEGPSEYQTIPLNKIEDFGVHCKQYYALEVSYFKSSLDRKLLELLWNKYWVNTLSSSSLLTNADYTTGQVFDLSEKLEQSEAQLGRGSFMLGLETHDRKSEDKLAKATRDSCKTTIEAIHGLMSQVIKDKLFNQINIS
# [10] = target: 72 kDa type IV collagenase (Homo sapiens) (UniProt P08253); assay: human MMP-2 inhibitors, single-point check – biochemical, fluorescence, single concentration, counter-screen for CSN deneddylation inhibitor project, confirmation (AID 720655;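 active means corrected plate-normalized z-score of 5 or more, or -5 or less, or inhibition of 15% or more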;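 further: plate controls were DMSO wells with enzyme for no effect and buffer wells lacking MMP-2 for full effect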); conditions: recombinant MMP-2, FRET substrate fluorescence, 60 min; at 16.6 µM
# Chain of 72 kDa type IV collagenase (Homo sapiens) (P08253 whole entry, looked up): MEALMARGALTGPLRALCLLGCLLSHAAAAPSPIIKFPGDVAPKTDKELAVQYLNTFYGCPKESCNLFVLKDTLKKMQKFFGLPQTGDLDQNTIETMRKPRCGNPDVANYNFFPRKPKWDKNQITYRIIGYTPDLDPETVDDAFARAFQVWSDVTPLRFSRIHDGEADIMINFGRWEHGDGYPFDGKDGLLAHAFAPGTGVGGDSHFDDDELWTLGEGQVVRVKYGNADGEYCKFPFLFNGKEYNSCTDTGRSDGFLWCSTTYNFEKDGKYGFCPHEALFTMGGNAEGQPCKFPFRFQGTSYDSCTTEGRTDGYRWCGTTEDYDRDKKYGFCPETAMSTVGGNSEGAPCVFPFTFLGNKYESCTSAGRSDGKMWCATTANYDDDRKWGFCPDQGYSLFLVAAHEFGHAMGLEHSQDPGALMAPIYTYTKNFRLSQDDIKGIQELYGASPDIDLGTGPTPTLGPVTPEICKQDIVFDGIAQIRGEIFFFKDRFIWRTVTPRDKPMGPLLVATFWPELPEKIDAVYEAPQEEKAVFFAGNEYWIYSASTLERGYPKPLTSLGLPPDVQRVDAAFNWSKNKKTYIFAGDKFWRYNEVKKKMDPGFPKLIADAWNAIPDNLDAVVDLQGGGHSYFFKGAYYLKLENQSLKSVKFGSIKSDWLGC
# [11] = target: Prothrombin (Bos taurus) (UniProt P00735); assay: thrombin cleavage blockers, FP readout – biochemical, fluorescence polarization, single concentration, counter-screen for CSN deneddylation inhibitor project, confirmation (AID 720656;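 active means inhibition at or above a set limit, with a fluorescence interference ratio between 0.5 and a set maximum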); conditions: bovine thrombin cleavage of Ub4-pepOG, at 16.6 µM, stronger effect = higher value
# Chain of Prothrombin (Bos taurus) (P00735 whole entry, looked up): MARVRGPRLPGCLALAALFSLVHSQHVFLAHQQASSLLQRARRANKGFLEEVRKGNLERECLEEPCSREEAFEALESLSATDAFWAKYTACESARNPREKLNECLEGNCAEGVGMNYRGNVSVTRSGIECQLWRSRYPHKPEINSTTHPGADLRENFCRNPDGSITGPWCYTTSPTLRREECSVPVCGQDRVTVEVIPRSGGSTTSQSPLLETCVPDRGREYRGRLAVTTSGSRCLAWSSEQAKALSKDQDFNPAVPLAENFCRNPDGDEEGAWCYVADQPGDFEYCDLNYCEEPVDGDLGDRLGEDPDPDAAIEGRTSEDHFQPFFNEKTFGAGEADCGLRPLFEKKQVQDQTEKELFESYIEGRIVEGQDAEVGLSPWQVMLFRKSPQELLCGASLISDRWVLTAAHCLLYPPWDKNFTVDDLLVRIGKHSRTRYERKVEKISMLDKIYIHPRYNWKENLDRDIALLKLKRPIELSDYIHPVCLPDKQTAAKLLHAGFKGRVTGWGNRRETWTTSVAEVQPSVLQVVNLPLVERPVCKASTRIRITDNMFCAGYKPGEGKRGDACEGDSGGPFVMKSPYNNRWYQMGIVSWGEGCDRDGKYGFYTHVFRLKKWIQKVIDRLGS
# [12] = target: Tumor necrosis factor receptor superfamily member 10B (Homo sapiens) (UniProt O14763); assay: viability loss of caspase-8 NB7 cells with TRAIL – with/without TRAIL, luminescence panel, confirmation (AID 651596; in the data active means activity above about 50%); conditions: NB7 neuroblastoma + caspase-8, TRAIL sensitization, NB7 Caspase-8, with TRAIL, mean of runs, at 10 µM, stronger effect = higher value
# Chain of Tumor necrosis factor receptor superfamily member 10B (Homo sapiens) (O14763 whole entry, looked up): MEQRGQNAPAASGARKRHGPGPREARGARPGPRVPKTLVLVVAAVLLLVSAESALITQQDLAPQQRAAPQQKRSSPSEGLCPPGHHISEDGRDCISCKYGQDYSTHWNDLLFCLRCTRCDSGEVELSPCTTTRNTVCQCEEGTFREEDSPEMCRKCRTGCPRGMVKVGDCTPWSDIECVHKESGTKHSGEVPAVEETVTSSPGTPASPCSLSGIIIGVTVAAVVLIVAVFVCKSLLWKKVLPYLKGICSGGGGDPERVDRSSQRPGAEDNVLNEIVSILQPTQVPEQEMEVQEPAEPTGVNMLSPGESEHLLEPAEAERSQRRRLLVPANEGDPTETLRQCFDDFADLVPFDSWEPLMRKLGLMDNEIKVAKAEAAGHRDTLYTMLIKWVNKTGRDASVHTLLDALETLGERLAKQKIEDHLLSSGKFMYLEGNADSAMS
# [13] = as above; conditions: NB7 neuroblastoma + caspase-8, without TRAIL, NB7 Caspase-8, without TRAIL, mean of runs, at 10 µM
compound,measurement,setting,value
CN(Cc1ccccc1F)C(=O)C(Cc1ccccc1)NC(=O)c1ccccc1 (stereo not drawn),inhibition,[1],48.7% (active)
same,inhibition,[2],98.9%
same,inhibition,[3],95.1%
COc1ccc(CN(C)C(=O)c2cc(-c3ccc(C)cc3C)nc3ccccc23)c(OC)c1OC,inhibition,[1],75.2% (active)
same,inhibition,[4],61.6% (active)
same,inhibition,[2],102%
same,inhibition,[3],102%
same,inhibition,[5],103%
same,inhibition,[6],111%
COc1ccc(-c2cc(C(=O)N(C)Cc3ccc(OC)c(OC)c3OC)c3ccccc3n2)cc1OC,inhibition,[1],60.4% (active)
same,inhibition,[2],68.7%
same,inhibition,[3],72.5%
CNC(=O)c1ccsc1NC(=O)c1ccc(S(=O)(=O)N2CCc3ccccc32)cc1,inhibition,[1],52.4% (active)
same,inhibition,[2],65%
same,inhibition,[3],63.5%
CN(O)C(=S)c1ccccc1,inhibition,[1],89.1% (active)
same,inhibition,[2],27%
same,inhibition,[3],78.7%
same,inhibition,[7],0.489%
same,inhibition,[8],-19.9%
CSc1nc(N)c(C#N)c(-c2ccccc2Cl)c1C#N,inhibition,[1],70.6% (active)
O=C(CSc1nc(Nc2ccccc2)nc(N2CCOCC2)n1)Nc1cc(Cl)ccc1O,inhibition,[1],78.8% (active)
same,inhibition,[2],98.4%
same,inhibition,[3],101%
CC(C)CC1C(=O)N(Cc2cn(CC3CCCCC3)nn2)CCS(=O)(=O)N1Cc1ccc(-c2ccc(Cl)cc2)cc1 (stereo not drawn),inhibition,[4],32.8% (inactive)
Cc1nnc(SCC(=O)N2c3ccccc3C(C)(c3ccc(Cl)cc3)CC2(C)C)s1 (stereo not drawn),inhibition,[1],38.4% (inactive)
COc1ccc(NC(=O)c2sc3nc(C)nc(N4CCN(c5ccccn5)CC4)c3c2C)c(OC)c1,inhibition,[4],38.6% (inactive)
NS(=O)(=O)c1ccc(N=Nc2c(O)[nH]c3ccc(Br)cc23)cc1,inhibition,[1],0.42% (inactive)
COc1ccc2[nH]c(=O)c(CN(Cc3cccnc3)S(=O)(=O)c3ccccc3F)cc2c1,inhibition,[1],56.7% (active)
same,inhibition,[4],86.3% (active)
same,inhibition,[5],109%
same,inhibition,[6],103%
Oc1ccc2ccccc2c1N=Nc1nccs1,inhibition,[1],82.7% (active)
CC(C)c1ccc2c(c1)c(SC(C)(C)C)c(CC(C)(C)C(=O)O)n2Cc1ccc(Cl)cc1,inhibition,[4],41.5% (active)
O=C(NCCN1CCOCC1)c1ccc(/C=C2\Sc3ccccc3N(Cc3ccc(F)cc3)C2=O)cc1,inhibition,[1],42.8% (active)
O=C(Nc1cccc(-c2cccc(Cl)c2)c1)C1CCN(C2CCC2)CC1,inhibition,[1],92.8% (active)
same,inhibition,[2],98%
same,inhibition,[3],98.9%
COc1ccc2c(c1)c(=Cc1ccc(N(C)C)cc1)c1cc(-c3ccccc3)[n+](C)n12,inhibition,[1],97.8% (active)
same,inhibition,[9],65% (active)
same,inhibition,[10],81.7% (active)
same,inhibition,[11],67.8% (active)
same,inhibition,[2],102%
same,inhibition,[3],102%
same,inhibition,[7],99.5%
same,inhibition,[8],100%
Cc1c(C(=O)Nc2cccc(Cl)c2)cn2c(nc3ccccc32)c1C#N,inhibition,[1],10.5% (inactive)
CCN1CCN(c2nc(Nc3cc(OC)ccc3OC)nc(Nc3cc(OC)ccc3OC)n2)CC1,inhibition,[1],70% (active)
same,inhibition,[2],47.9%
same,inhibition,[3],53.1%
CCCCNc1c(-c2cccc(Sc3ccc(OC)cc3)c2)nc2ccccn12,inhibition,[1],95.6% (active)
same,inhibition,[2],94.7%
same,inhibition,[3],81.9%
Cc1nc(SCC(=O)Nc2cc(C)on2)c2c(C)c(C)sc2n1,inhibition,[1],33.6% (inactive)
Clc1ccc2c(c1)C1=C(C(c3ccncc3)O2)C(c2ccc(Br)cc2)n2ncnc2N1 (stereo not drawn),inhibition,[4],50% (active)
Cc1ccc(C)c(S(=O)(=O)N2CCN(c3ncnc4sccc34)CC2)c1,inhibition,[1],69.5% (active)
same,inhibition,[2],90.1%
same,inhibition,[3],91.3%
same,inhibition,[7],13.9%
same,inhibition,[8],74.8%
same,activity,[12],68.5%
same,activity,[13],69%
CCOC(=O)C(C(=O)c1ccccc1)C(c1ccccc1)c1nccc2ccccc12 (stereo not drawn),inhibition,[4],14.4% (inactive)
